According to the supplement of paper PMC6522484:
± gives the standard deviation of the averaged measurements.

Tests used:
DLD1 [1] = test: cell viability (CellTiter-Glo) relative to plate median (fraction of plate median); higher = more viable cells; conditions: 5 µM; treatment time 24 h; reporter: 7TFP
Summary of the method: (§1)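 Cells were seeded in 384-well plates; these were colorectal cancer lines stably transduced with lentiviral 7TFP or TCF4/Wnt firefly luciferase reporters. After 24 h, library compounds went in at a final 5 µM, and exposure lasted 24 h. Parallel plates were then read for firefly luciferase or CellTiterGlo luminescence, each well normalised to its plate median, with two independent replicates averaged.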

HCT116 = test: as above; conditions: 5 µM; treatment time 24 h; reporter: TCF4/Wnt
Summary of the method: as §1

SW480 [2] = test: as above; conditions: 5 µM; treatment time 24 h; reporter: 7TFP
Summary of the method: as §1

DLD1 [3] = test: TCF/Wnt firefly luciferase reporter signal relative to plate median (fraction of plate median); higher = higher Wnt reporter signal; conditions: 5 µM; treatment time 24 h; reporter: 7TFP
Summary of the method: as §1

SW480 [4] = test: as above; conditions: 5 µM; treatment time 24 h; reporter: 7TFP
Summary of the method: as §1

Structure (SMILES) | cell viability (DLD1 [1]) | cell viability (HCT116) | cell viability (SW480 [2]) | TCF/Wnt firefly luciferase reporter signal (DLD1 [3]) | TCF/Wnt firefly luciferase reporter signal (SW480 [4])
CN[C@@H]1[C@H](O[C@H]2[C@H](O[C@H]3[C@H](O)[C@@H](O)[C@H](N=C(N)N)[C@@H](O)[C@@H]3N=C(N)N)O[C@@H](C)[C@]2(O)C=O)O[C@@H](CO)[C@H](O)[C@H]1O | 0.962 ± 0.097 | 0.936 ± 0.044 | 1.07 ± 0.078 | 0.817 ± 0.0014 | 0.935 ± 0.0028
Oc1ccc(Cl)c2cccnc12 | 1.025 ± 0.0071 | 0.988 ± 0.032 | 1.02 ± 0.021 | 0.935 ± 0.069 | 1.09 ± 0.042
CCC(=O)OCC(=O)[C@@]1(OC(=O)CC)[C@@H](C)C[C@H]2[C@@H]3CCC4=CC(=O)C=C[C@]4(C)[C@@]3(F)[C@@H](O)C[C@@]21C | 1.015 ± 0.0071 | 1.03 ± 0.073 | 0.963 ± 0.018 | 0.876 ± 0.12 | 0.941 ± 0.014
CCOc1ccc(NC(C)=O)cc1 | 0.956 ± 0.12 | 1.065 ± 0.0071 | 1 ± 0.021 | 1.01 ± 0.08 | 1.06 ± 0.05
COCCCOc1cc(C[C@@H](C[C@H](N)[C@@H](O)C[C@H](C(=O)NCC(C)(C)C(N)=O)C(C)C)C(C)C)ccc1OC | 0.99 ± 0.029 | 0.962 ± 0.068 | 0.974 ± 0.0057 | 0.991 ± 0.07 | 1.07 ± 0.021
CCN1CCCC(OC(=O)C(c2ccccc2)c2ccccc2)C1 (stereo not given) | 0.981 | 1.01 | 0.953 ± 0.025 | 0.941 ± 0.076 | 1.01 ± 0.07
COc1cc2occ(-c3ccccc3)c(=O)c2c(OC)c1C | 0.982 ± 0.015 | 1 ± 0.025 | 0.958 ± 0.021 | 1.15 ± 0.16 | 1.12 ± 0.05
C=C[C@]1(C)C=C2C(=O)[C@@]3(O)OC(=O)[C@@]4(CCCC(C)(C)[C@H]34)[C@@]2(O)CC1 [Sphaeropsidin A] | 0.898 ± 0.16 | 0.973 ± 0.067 | 0.952 ± 0.015 | 0.938 ± 0.086 | 1.05 ± 0.19
CCN(CC)CCNC(=O)c1cc(Br)c(N)cc1OC | 1.02 ± 0.081 | 1.07 ± 0.028 | 1.02 ± 0.047 | 0.985 ± 0.05 | 1.16 ± 0.078
C[C@](N)(Cc1ccc(O)cc1)C(=O)O [alpha-METHYL-L-TYROSINE] | 1.08 ± 0.11 | 1.07 ± 0.078 | 0.944 ± 0.016 | 0.896 ± 0.02 | 0.974 ± 0.11
CC(=O)c1c2c(c(C)n1-c1ccccc1C(=O)O)C(=O)c1c(O)cccc1C2=O [Bhimamycin D] | 1.02 ± 0.048 | 0.863 ± 0.025 | 0.969 ± 0.072 | 1.05 ± 0.11 | 1.08 ± 0.042
O=C(CCCN1CC=C(n2c(=O)[nH]c3ccccc32)CC1)c1ccc(F)cc1 | 0.995 ± 0.0071 | 0.868 ± 0.025 | 0.994 ± 0.023 | 0.829 ± 0.061 | 0.895 ± 0.088
COc1ccc(/C=C/C(=O)O)cc1OC | 1.02 ± 0.045 | 1.06 ± 0.16 | 0.951 ± 0.083 | 1.01 ± 0.021 | 0.984 ± 0.021
CCCCCCCCCc1ccc(OCCOCCOCCOCCOCCOCCOCCOCCOCCO)cc1 | 0.985 ± 0.064 | 0.947 ± 0.036 | 0.998 ± 0.032 | 1 ± 0.18 | 0.904 ± 0.088
COc1cc(C)c2c(c1C=O)Oc1c(c(C)c(O)c3c1C(O)OC3=O)OC2=O (stereo not given) | 0.951 ± 0.015 | 0.956 ± 0.028 | 1.06 ± 0.014 | 0.949 ± 0.16 | 0.927 ± 0.077
